Experimental data as given in PubChem BioAssay (Tox21).
Results filed as inconclusive are left out. Activity calls are given as the source filed them. Unless noted, the call rests on the fitted dose curve; in most records, active means well fitted curve in the direction sought with a large enough effect in the repeat runs; inconclusive means weak or mixed curves; inactive means no such curve, though single readings can be large; an effect the other way counts as inactive or inconclusive.

How the values were obtained:
[1] = qHTS RealTime-Glo MT Cell Viability Assay in HepG2 cells - 32 hour (AID 1224877); further: nearly all actives have a fitted effect of over 55% in size
How it was run: (§1)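 Viability was tracked continuously by NanoLuc luminescence from prosubstrate reduced by living HepG2 cells, at successive time points over 40 h of compound exposure. Cells with reagent were preincubated 5 h at 37 °C before compound addition.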

[2] = A CellTox Green Cytotoxicity Assay to monitor cytotoxicity in HepG2 cells - 24 hour (AID 1224878); further: nearly all actives have a fitted effect of over 45% in size
How it was run: (§2)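 Continuous culture of HepG2 cells with a membrane-impermeant DNA dye; rising fluorescence marks dead cells. Compound exposure lasted up to 40 h at 37 C, with reads every 8 h from 0 h.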

[3] = A CellTox Green Cytotoxicity Assay to monitor cytotoxicity in HepG2 cells - 40 hour (AID 1224879); further: nearly all actives have a fitted effect of over 40% in size
How it was run: as §2

[4] = qHTS RealTime-Glo MT Cell Viability Assay in HEK293 cells - 0 hour (AID 1224880); further: top concentration of the series differs between compounds; nearly all actives have a fitted effect of over 45% in size
How it was run: (§3)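 qHTS format; HEK293 cells with NanoLuc/prosubstrate reagent, 37 C/5% CO2 for 5 h pre-dosing; compounds 23 nL in DMSO; luminescence at each time point reflects viable cells.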

[5] = A CellTox Green Cytotoxicity Assay to monitor cytotoxicity in HEK293 cells - 32 hour (AID 1224881); further: nearly all actives have a fitted effect of over 40% in size
How it was run: (§4)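 Each value comes from one timepoint of a single continuous run in which HEK293 cells with CellTox Green were exposed to compound for up to 40 h at 37 C, dye fluorescence rising with cell death.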

[6] = A CellTox Green Cytotoxicity Assay to monitor cytotoxicity in HepG2 cells - 0 hour (AID 1224882); further: nearly all actives have a fitted effect of over 35% in size
How it was run: as §2

[7] = A CellTox Green Cytotoxicity Assay to monitor cytotoxicity in HepG2 cells - 32 hour (AID 1224883); further: nearly all actives have a fitted effect of over 50% in size
How it was run: as §2

[8] = A CellTox Green Cytotoxicity Assay to monitor cytotoxicity in HEK293 cells - 8 hour (AID 1224884); further: nearly all actives have a fitted effect of over 35% in size
How it was run: as §4

[9] = qHTS RealTime-Glo MT Cell Viability Assay in HepG2 cells - 16 hour (AID 1224885); further: nearly all actives have a fitted effect of over 50% in size
How it was run: as §1

[10] = qHTS RealTime-Glo MT Cell Viability Assay in HEK293 cells - 8 hour (AID 1224887); further: top concentration of the series differs between compounds; nearly all actives have a fitted effect of over 50% in size
How it was run: as §3

[11] = A CellTox Green Cytotoxicity Assay to monitor cytotoxicity in HEK293 cells - 16 hour (AID 1224888); further: nearly all actives have a fitted effect of over 35% in size
How it was run: as §4

[12] = A CellTox Green Cytotoxicity Assay to monitor cytotoxicity in HepG2 cells - 8 hour (AID 1224890); further: nearly all actives have a fitted effect of over 45% in size
How it was run: as §2

[13] = qHTS assay to identify small molecule antagonists of the estrogen receptor alpha (ER-alpha) signaling pathway using the BG1 cell line in the presence of 0.1 nM 17-beta-estradiol - cell viability counter screen (AID 1259241); further: nearly all actives have a fitted effect of over 40% in size
How it was run: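 VM7Luc4E2 cells (endogenous ER-alpha, 4×ERE-luciferase), hormone-starved 5 days in charcoal-stripped FBS, were treated with compounds plus 0.1 nM 17beta-estradiol for 22 hr at 37C; viability read in same wells as CellTiter-Fluor live-cell protease fluorescence.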

[14] = qHTS assay to identify small molecule antagonists of the androgen receptor (AR) signaling pathway using the MDA cell line in the presence of 0.5 nM R1881 - cell viability counter screen (AID 1259242); further: nearly all actives have a fitted effect of over 45% in size
How it was run: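 Fluorescence from CellTiter-Fluor, which reports protease activity of live cells, was read 30 min after reagent addition to MDA-kb2 cells that had been incubated 16 hr with compound and 0.5 nM R1881.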

[15] = molecular target: Estrogen receptor (Homo sapiens) (UniProt P03372); experiment: qHTS assay to identify small molecule antagonists of the estrogen receptor alpha (ER-alpha) signaling pathway using the BG1 cell line in the presence of 0.1 nM 17-beta-estradiol (AID 1259244); further: nearly all actives have a fitted effect of over 50% in size
Chain of Estrogen receptor (Homo sapiens) (P03372 whole entry, looked up): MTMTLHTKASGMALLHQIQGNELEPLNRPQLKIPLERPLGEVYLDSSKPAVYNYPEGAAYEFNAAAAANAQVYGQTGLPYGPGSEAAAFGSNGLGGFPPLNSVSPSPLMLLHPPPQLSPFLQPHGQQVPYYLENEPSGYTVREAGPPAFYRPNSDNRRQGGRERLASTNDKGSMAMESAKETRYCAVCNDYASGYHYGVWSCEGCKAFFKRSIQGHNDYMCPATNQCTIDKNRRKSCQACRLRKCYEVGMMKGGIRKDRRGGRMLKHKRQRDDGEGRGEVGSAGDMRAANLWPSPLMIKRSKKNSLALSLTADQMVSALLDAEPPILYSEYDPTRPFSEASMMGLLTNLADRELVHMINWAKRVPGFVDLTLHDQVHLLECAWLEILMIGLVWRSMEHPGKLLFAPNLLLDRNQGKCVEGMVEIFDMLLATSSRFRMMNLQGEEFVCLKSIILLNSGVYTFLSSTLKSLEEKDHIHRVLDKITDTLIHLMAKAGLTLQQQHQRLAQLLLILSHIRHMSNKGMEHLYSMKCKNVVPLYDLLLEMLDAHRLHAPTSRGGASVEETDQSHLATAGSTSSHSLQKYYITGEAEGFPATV
How it was run: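 Quantitative high-throughput screen in VM7Luc4E2 cells: compound plus 0.1 nM E2 (final), 22 h, 37C, 5% CO2; ONE-Glo added, 30 min room temperature, luminescence measured.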

[16] = qHTS assay to identify small molecule HDAC inhibitors - cell viability counter screen (AID 1259365)
How it was run: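 Wild-type HCT-116 cells were seeded at 1,500 per well, incubated overnight at 37 C, then exposed to compounds in DMSO for 2hr. Viability was read by CellTiter-Glo luminescence after 30min at room temperature.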

[17] = qHTS RealTime-Glo MT Cell Viability Assay in HepG2 cells - 0 hour (AID 1224889); further: nearly all actives have a fitted effect of over 50% in size
How it was run: as §1

[18] = qHTS assay to identify small molecule HDAC inhibitors (AID 1259364)
How it was run: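 Endogenous HDAC class I/II activity was measured in wild-type HCT-116 cells by HDAC-Glo luminescence after 2 h compound treatment.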

[19] = qHTS RealTime-Glo MT Cell Viability Assay in HEK293 cells - 24 hour (AID 1224886)
How it was run: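 Viability tracked continuously by luminescence as live cells reduce a prosubstrate for NanoLuc; HEK293 cells preincubated 5 h, compound-treated at 37 C, and read at 0, 8, 16, 24, 32 and 40 h.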

[20] = qHTS assay to identify small molecule phospholipidosis (PLD) inducers (AID 1259344; active means well fitted curve in the direction sought with a large enough effect; an effect the other way counts as inactive or inconclusive)
How it was run: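 HepG2 cells grown on collagen I take up LipidTOX Red while exposed to compound for 24 h; after fixation they are imaged at 20x and pit metrics are extracted.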
On the % scale 0 is the no-effect control and ±100 the full control effect.

CCC1COC(=O)O1 (configuration not stated)
inactive: outcome [1] | Potency [2] | Potency [3] | outcome [4] | Potency [5] | Potency [6] | Potency [7] | Potency [8] | outcome [9] | Potency [10] | Potency [11] | Potency [12] | Potency [13] | Potency [14] | Potency [15] | outcome [16]

O=C(O)c1ccccc1C(=O)OCc1ccccc1
inactive: outcome [1] | Potency [2] | Potency [3] | outcome [4] | Potency [5] | Potency [6] | Potency [7] | Potency [8] | outcome [9] | Potency [10] | Potency [11] | Potency [17] | Potency [12] | Potency [13] | Potency [14] | Potency [15] | Potency [18] | outcome [16]

NC(Cc1c[nH]c2ccccc12)C(=O)O (configuration not stated)
inactive: outcome [1] | Potency [2] | Potency [3] | outcome [4] | Potency [5] | Potency [6] | Potency [7] | Potency [8] | outcome [9] | Potency [10] | Potency [11] | Potency [17] | Potency [12] | Potency [13] | Potency [14] | outcome [16]

CCOC(=O)CCc1ccccc1
inactive: outcome [1] | Potency [2] | Potency [3] | outcome [4] | Potency [5] | Potency [6] | Potency [7] | outcome [9] | Potency [19] | Potency [10] | Potency [11] | Potency [17] | Potency [12] | Potency [13] | Potency [14] | Potency [18] | outcome [16]

FC(F)(F)c1ccc(Cl)cc1Cl
inactive: outcome [1] | Potency [2] | Potency [3] | outcome [4] | Potency [5] | Potency [6] | Potency [7] | Potency [8] | outcome [9] | Potency [19] | Potency [10] | Potency [11] | Potency [17] | Potency [12] | Potency [13] | Potency [14] | Potency [18] | outcome [16]

C=C(C)C(=O)OC
inactive: outcome [1] | Potency [2] | Potency [3] | outcome [4] | Potency [5] | Potency [6] | Potency [7] | Potency [8] | outcome [9] | Potency [19] | Potency [10] | Potency [11] | Potency [17] | Potency [12] | Potency [13] | Potency [14] | Potency [18] | outcome [16]

CC(=O)OC(C)(C)Cc1ccccc1
inactive: outcome [1] | Potency [2] | Potency [3] | outcome [4] | Potency [5] | Potency [6] | Potency [7] | Potency [8] | outcome [9] | Potency [10] | Potency [11] | Potency [17] | Potency [12] | Potency [13] | Potency [14] | Potency [18] | outcome [16]

O=C(O)CCNC(=O)c1ccccc1
inactive: outcome [1] | Potency [2] | Potency [3] | outcome [4] | Potency [5] | Potency [6] | Potency [7] | Potency [8] | outcome [9] | Potency [19] | Potency [10] | Potency [17] | Potency [12] | Potency [13] | Potency [14] | Potency [15] | outcome [20] | Potency [18] | outcome [16]

CCS(=O)(=O)CCn1c([N+](=O)[O-])cnc1C
inactive: outcome [1] | Potency [2] | Potency [3] | outcome [4] | Potency [5] | Potency [6] | Potency [7] | Potency [8] | outcome [9] | Potency [10] | Potency [11] | Potency [17] | Potency [12] | Potency [13] | Potency [14] | Potency [15] | outcome [20] | Potency [18] | outcome [16]

C=C[C@@H](C)CCC=C(C)C
inactive: outcome [1] | Potency [2] | Potency [3] | outcome [4] | Potency [5] | Potency [6] | Potency [7] | Potency [8] | outcome [9] | Potency [19] | Potency [10] | Potency [11] | Potency [17] | Potency [12] | Potency [13] | Potency [14] | outcome [16]

BrC/C=C/CBr
inactive: activity change, negative = cytotoxic [1] -0.147% [at 15.8 µM] | cytotoxicity [2] -16.1% [at 15.8 µM] | cytotoxicity increase [3] -17.2% [at 15.8 µM] | activity change, negative = cytotoxicity [4] -1.92% [at 15.8 µM] | cytotoxicity increase [5] -1.01% [at 15.8 µM] | cytotoxicity [6] -11.8% [at 15.8 µM] | cytotoxicity increase [7] -16.5% [at 15.8 µM] | cytotoxicity increase [8] 1.66% [at 15.8 µM] | activity change, negative = cytotoxic [9] 4.65% [at 15.8 µM] | activity change, negative = cytotoxicity [19] 0.605% [at 15.8 µM] | activity change, negative = cytotoxicity [10] -6.32% [at 15.8 µM] | activity change [11] 4.41% [at 15.8 µM, active compounds read high] | activity change, negative = cytotoxicity [17] 4.43% [at 15.8 µM] | cytotoxicity increase [12] -2.29% [at 15.8 µM] | activity change, negative = cytotoxicity [13] 5.53% [at 19 µM] | viability change, negative = cytotoxic [14] 0.0069% [at 19 µM] | activity change, negative = inhibition [18] -0.207% [at 19 µM] | activity change, negative = cytotoxicity [16] 2.41% [at 19 µM]

CC(Cl)COP(=O)(OCC(C)Cl)OCC(C)Cl (configuration not stated)
inactive: outcome [1] | Potency [2] | Potency [3] | outcome [4] | Potency [5] | Potency [6] | Potency [7] | Potency [8] | outcome [9] | Potency [10] | Potency [11] | Potency [17] | Potency [12] | Potency [13] | Potency [14] | Potency [15] | Potency [18] | outcome [16]

O=C(O)c1c(Cl)ccc(Cl)c1Cl
inactive: outcome [1] | Potency [2] | Potency [3] | outcome [4] | Potency [5] | Potency [6] | Potency [7] | Potency [8] | outcome [9] | Potency [19] | Potency [10] | Potency [11] | Potency [12] | Potency [13] | Potency [14] | Potency [15] | Potency [18] | outcome [16]

COc1cc([N+](=O)[O-])ccc1N
inactive: outcome [1] | Potency [2] | Potency [3] | outcome [4] | Potency [5] | Potency [6] | Potency [7] | Potency [8] | outcome [9] | Potency [19] | Potency [10] | Potency [11] | Potency [17] | Potency [12] | Potency [15] | outcome [16]

C[CH2][Ge]([Cl])([CH2]C)[CH2]C
inactive: outcome [1] | Potency [2] | Potency [3] | outcome [4] | Potency [5] | Potency [6] | Potency [7] | Potency [8] | outcome [9] | Potency [10] | Potency [11] | Potency [17] | Potency [12] | Potency [13] | Potency [14] | Potency [18] | outcome [16]
